Among the data in ChEMBL document CHEMBL4513216, “Probing the Open Global Health Chemical Diversity Library for Multistage-Active Starting Points for Next-Generation Antimalarials” (ACS Infect Dis, 2020) are INHIBITION values, retold here.

Screen size: about 69,000 compounds; about 8,600 (12%) showed an effect of 50% or more. The sample holds strong results, similar compounds and a random draw of the others, so the mix is not that of the screen.

For this assay, the system named is Plasmodium berghei. The assay is described as follows: Screen against P. berghei liver stage (PbLuc), transformed with Luciferase, at 10uM. Conditions: tested at 10 uM. Type of assay: functional, HepG2.
As for `CCOCC1CN(C(=O)c2ccnnc2)Cc2cnn(C)c21` (stereo unspecified), the INHIBITION turned out to be -2.35%.

`CC(C)C(NC(=O)c1cnc(N2CCOCC2)nc1)c1cccs1` (stereo unspecified): the INHIBITION is 38.7%.

`COc1ccccc1CNC(=O)C(C)n1cc2c(n1)c(C)nn2C` (stereo unspecified): the INHIBITION was 21.7%.

Turning to `CCOc1ccc(Cl)cc1C1CCCN1` (stereo unspecified), the INHIBITION is recorded as 18.2%.

As for `Cc1ccc(CN2CCOC3(CCCN(C(=O)c4ccco4)C3)C2)s1` (stereo unspecified), the INHIBITION is on record as 28.5%.

As for `CC1N(CC2CC2)C(=O)COC12CCN(C(=O)c1cccs1)CC2` (stereo unspecified), the INHIBITION is 74.8%.

For the compound `COCCN1CCC(c2nc3ccc(N4CCCC4)cn3n2)CC1`, the INHIBITION was determined as 52%.

In the case of `COc1cccc(CN2CCC3(CC2)CCN(c2ncccn2)C3)c1`, the INHIBITION is recorded as 11.3%.

Turning to `CC(C)COCC(NC(=O)c1cc[nH]n1)c1ccco1` (stereo unspecified), the INHIBITION stood at 53.8%.

As for `COCCCN1CC2(CCN(C(=O)c3ncc(F)cc3F)CC2)CC1=O`, the INHIBITION is listed as 58.1%.

Take `COCCN1C[C@@H](C)[C@@]2(COCCN(C(=O)c3cccs3)C2)C1`: the INHIBITION is 20.1%.

`CCCC(=O)N1CC[C@@H]2[C@H](CC1)N(Cc1cccnc1)CCS2(=O)=O`: the INHIBITION is -1.53%.

For the compound `Cc1c(C(=O)N2CCC2)nnn1-c1ccc2ncccc2c1`, the INHIBITION is given as -24.8%.

In the case of `Cc1cccc(C2(O)CCN(C(=O)c3ccc(N(C)C)cc3)CC2)c1C`, the INHIBITION was 33.1%.

Consider `Cc1nnc(SCc2cccc(F)c2)n1CC(N)=O`, for which the INHIBITION worked out at 20.9%.

As to `O=C(C[S+]([O-])Cc1ccc(F)cc1)N1CCc2sccc2C1` (stereo unspecified), the INHIBITION amounted to 80.3%.

With `CCN(CC)CCNC(=O)c1cc(C(C)C)nc(N2CCCC2)n1`, the INHIBITION is 15.8%.

In the case of `Cc1nccn1C1CCCN(C(=O)c2cnn(C)c2C2CC2)C1` (stereo unspecified), the INHIBITION turned out to be -3.58%.

On to `CCN(CC)Cc1cc(=O)n2c(n1)CN(S(=O)(=O)C1CC1)CCC2`, for which the INHIBITION amounted to -3.26%.

For the compound `N#Cc1cccc(NS(=O)(=O)c2ccc(C(=O)O)cc2F)c1`, the INHIBITION is given as 45.7%.

For `CC(C)c1noc(C(C)N2CCN(CCCN3CCCC3=O)CC2)n1` (stereo unspecified), the INHIBITION is on record as -38.7%.

Turning to `CCOCC(O)CN1CCN(C(=O)C2CCCC2)CC1` (stereo unspecified), the INHIBITION is given as -19.4%.

For the compound `O=C(O)c1cc2c(nc1-c1cncnc1)CCN(C1CCOC1)CC2` (stereo unspecified), the INHIBITION worked out at 37.8%.

Turning to `Cc1cccc(CNC(=O)CC2CCN(S(C)(=O)=O)CC2)n1`, the INHIBITION is on record as -20.6%.

On to `CS(=O)(=O)N1CCC(C(=O)NC(Cc2ccsc2)c2ccccn2)CC1` (stereo unspecified), for which the INHIBITION is given as 40.9%.

Regarding `CN1CCN(C(=O)c2cc3sccc3n2Cc2ccccc2)CC1`, the INHIBITION was found to be 11.7%.

Turning to `CNC(=O)CN1CCC(OCC2CCCO2)CC1` (stereo unspecified), the INHIBITION was 32.9%.

With `COCc1ncn2c1CN(S(=O)(=O)c1cccc(OC)c1)CC2`, the INHIBITION was 62.4%.

As to `CCOCCNC(=O)CCC1CCCO1` (stereo unspecified), the INHIBITION worked out at 42.1%.

In the case of `Cc1cccc(CN2C(=O)CC[C@@H]3[C@H]2CCN3Cc2ccc(F)cc2)n1`, the INHIBITION amounted to 69.5%.

`O=C(Cc1ccc(F)cc1)NCCNc1cc(N2CCCC2)ncn1`: the INHIBITION is 31.7%.

Consider `CCN1Cc2c(C(=O)NC(C)C(C)C)ncn2-c2ccccc2S1(=O)=O` (stereo unspecified), for which the INHIBITION is 29.9%.

With `CN(Cc1cccc(C#N)c1)c1ncc(C(N)=O)cc1Cl`, the INHIBITION is 66.3%.

`CC(C)c1ncc(CN2CCC(CO)C2)cn1` (stereo unspecified): the INHIBITION was determined as 8.72%.

On to `CCn1ncc2c1C(COC)N(C(=O)c1cccs1)CC2` (stereo unspecified), for which the INHIBITION was 51.2%.

Consider `O=C(Cc1n[nH]c2ccccc12)N1CCCCC1Cn1cccn1` (stereo unspecified), for which the INHIBITION is listed as -31.5%.

In the case of `CC(Cn1cc(Br)cn1)C(=O)Nc1ccc(Cl)cn1` (stereo unspecified), the INHIBITION is on record as 56%.

Regarding `c1ncn(Cc2cn3c(n2)CN(CC2CCCC2)CC3)n1`, the INHIBITION is listed as -16.9%.

For the compound `CC(Cn1cncn1)NC(=O)NCC(C)(C)Cc1ccccc1` (stereo unspecified), the INHIBITION is listed as 39.8%.

For `Cc1ccc(C(=O)NS(=O)(=O)c2ccccc2Br)c(=O)[nH]1`, the INHIBITION was determined as 44.1%.

As to `COc1ccc(CNC(=O)CCSCc2csc(C)n2)cn1`, the INHIBITION is reported as -12.2%.

For the compound `Cc1cccc(CN2CCCC(c3nccs3)C2)n1` (stereo unspecified), the INHIBITION worked out at 43.6%.

Take `O=C([C@H]1CC[C@@H]2[C@@H](CCN2Cc2ccsc2)O1)N1CCOCC1`: the INHIBITION was -45.5%.

For `Cc1nn(C)c2cn(C(C)C(=O)NCc3cccnc3)nc12` (stereo unspecified), the INHIBITION was -2.37%.

With `COc1ccccc1CCNC(=O)CC1(Cn2cnnn2)CCCCC1`, the INHIBITION turned out to be 48.2%.

Turning to `O=C(Cn1nc2c(cc1=O)CCCC2)N[C@@H](C(=O)O)c1ccccc1`, the INHIBITION is on record as -19%.

Turning to `Cc1ccc([C@@]2(O)CC[C@@H]3CN(S(=O)(=O)c4cn(C)nc4C)C[C@@H]32)cc1`, the INHIBITION came out at 32.8%.

For the compound `CC(C)c1noc(C(C)N2CCC(c3nc4ccccc4[nH]3)CC2)n1` (stereo unspecified), the INHIBITION stood at 36.5%.

As for `CC(c1ccccn1)N(C)Cc1ccc(-n2cncn2)cc1` (stereo unspecified), the INHIBITION turned out to be 28.5%.

For `COc1ccc(Nc2nc3c(C)nn(C)c3c(=O)n2C)cc1`, the INHIBITION worked out at 9.04%.

Take `O=C([C@@H]1CCO[C@@H]2CCN(Cc3ccco3)C[C@H]21)N1CCCCO1`: the INHIBITION was 29.8%.

Turning to `C=C(C)COCCNC(=O)Nc1cccc(Cn2nc(C)nc2C)c1`, the INHIBITION is recorded as 62.8%.

Take `Cc1c(C(C)NCc2cnn(C)c2)cnn1-c1ccccc1` (stereo unspecified): the INHIBITION is 43%.

`CN1CCC(c2cccc(Cc3ccc(C(F)(F)F)cc3)n2)CC1`: the INHIBITION came out at 85.7%.

As for `Cc1cc(N2CCN(C(=O)[C@@H]3C[C@H]4C=C[C@@H]3C4)CC2)nc2ccccc12`, the INHIBITION was -13.2%.

In the case of `O=C(c1ccccn1)N1C[C@H]2CCC[C@@]2(COCC2CCOCC2)C1`, the INHIBITION is on record as 45.1%.
